From PubChem BioAssay (NCATS) come the findings set out here.

A short description of assay [1]: Cell Viability - LYMP2-020 (AID 986).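 Also: series mostly up to about 92 µM; cells exposed to compound for 24 h at 37 °C; plate controls were DMSO only for no effect and tetraoctylammonium bromide at 92 µM for full effect; nearly all actives have a fitted effect of over 55% in size.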 The gist of the method: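 Seed 2500 cells per well and incubate 5 hr at 37 C. Add compounds at a concentration series and incubate 24 hr at 37 C. Add CellTiter-Glo, wait 30 min at RT, read luminescence, and fit a Hill curve for AC50.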
Assay [2] is described as follows: Cell Viability - LYMP2-022 (AID 987).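 Also: 0% = DMSO alone and full effect = tetraoctylammonium bromide at 92 µM; nearly all actives have a fitted effect of over 55% in size.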 The gist of the method:
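Cells were seeded at 2500 per well, rested 5 hr at 37 C, and treated with titrated compounds for 24 hr at 37 C. Cellular ATP was then quantified by luciferase luminescence, and AC50 values were derived from Hill-modelled concentration-response curves.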

A short description of assay [3]: Cell Viability - LYMP2-026 (AID 989).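 Also: cells exposed to compound for 24 h at 37 °C; % is scaled to controls: 0 for no effect and ±100 for the full control effect; nearly all actives have a fitted effect of over 50% in size.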 The gist of the method:
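Cells are seeded at 2500 per well and held 5 hr at 37 C. Compounds are added in concentration series for 24 hr, then CellTiter-Glo reagent is applied and luminescence read.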

The nature of assay [4]: Cell Viability - LYMP1-002 - Assay at 24 hr (AID 993). Also: % is scaled to controls: 0 for no effect and ±100 for the full control effect. The gist of the method: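 Acute toxicity is measured as concentration-dependent loss of cellular ATP in a human lymphoblastoid line (Coriell LYMP1-002) after 24 h treatment in complete medium. ATP is quantified by luciferase luminescence and AC50 derived by Hill modelling.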
The nature of assay [5]: Cell Viability - LYMP1-002 - Assay at 40 hr (AID 994).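 Also: 0% = DMSO only and full inhibition = 92 µM tetraoctylammonium bromide; nearly all actives have a fitted effect of over 60% in size.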 The gist of the method: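 Cells are plated at 2500 per well and rested 5 hr at 37 C. Compounds are added and incubated 40 hr at 37 C. CellTiter-Glo reagent is added for 30 min at room temperature before luminescence is read.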
A short description of assay [6]: qHTS Assay for Identification of Small Molecule Inducers of Hypoxia Response (AID 2120; active = well fitted curve in the direction sought with a large enough effect in the signal ratio, with a control signal flat, not every such curve was filed as active; the % refers to the signal ratio; also: 0% is about no effect). The gist of the method:
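Cell-based qHTS for reporter induction: hypoxia response element controlled beta-lactamase in ME-180 cells. Compounds incubated 17 h at 37 degrees C; activity from blue/green (460/530 nm) ratio, inducers ranked by AC50.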

The target in assay [7] is Estrogen receptor (Homo sapiens) (UniProt P03372). Nature of the assay: qHTS assay for small molecule antagonists of estrogen receptor alpha signaling (AID 588513; active = well fitted curve in the direction sought with a large enough effect in the signal ratio, with a control signal flat, not every such curve was filed as active; the % refers to the signal ratio; also: % is scaled to controls: 0 for no effect and ±100 for the full control effect). The gist of the method: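 Beta-lactamase reporter, antagonist mode, HEK 293 GripTite cells; 0.5nM E2 stimulus, 18 h, 37 C; CCF4 dye 2 h RT; fluorescence. IC50 and efficacy from Hill fits, normalized to E2 and DMSO.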

Assay [8] shares this target. Nature of the assay: qHTS assay for small molecule agonists of estrogen receptor alpha signaling (AID 588514; calls by dose curve;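 also: 0% = vehicle only and 100% = reference agonist; nearly all actives have a fitted effect of over 70% in size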). The gist of the method:
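Efficacy is expressed against 20 nM 17-beta-estradiol (100%) and DMSO basal (0%); EC50 from Hill equation. Assay: beta-lactamase reporter in ER-alpha-UAS-bla HEK 293 cells, 18 h compound incubation, CCF4 detection.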

Assay [9] has as its target Bile acid receptor (Homo sapiens) (UniProt Q96RI1). As to the kind of experiment: qHTS assay for small molecule antagonists of farnesoid X receptor signaling (AID 588526; calls by dose curve; also: % is scaled to controls: 0 for no effect and ±100 for the full control effect). The gist of the method:
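Concentration-response titrations were fitted to the Hill equation for half-maximal inhibition and maximal response, with data normalised to 50 uM chenodeoxycholic acid and DMSO control wells. Cells: FXR-UAS-bla HEK293T, dialyzed FBS.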

Assay [10] deals with Glucocorticoid receptor (Homo sapiens) (UniProt P04150). As to the kind of experiment: qHTS assay for small molecule agonists of glucocorticoid receptor signaling (AID 588532; active = well fitted curve in the direction sought with a large enough effect in the signal ratio, with a control signal flat; the % refers to the signal ratio;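 also: 100% = dexamethasone at 0.1 µM and 0% = DMSO only wells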). To be noted: HeLa MMTV-bla, beta-lactamase ratio, agonist, 18 h; stronger effect = higher value; percent of dexamethasone control, DMSO zero. The gist of the method:
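Titration series, up to 92 uM, applied to GRE-bla HeLa cells for 18 h at 37 C. Detection by CCF4 FRET substrate after 2 h at RT.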

Assay [11] has the same target. Nature of the assay: qHTS assay for small molecule antagonists of glucocorticoid receptor signaling (AID 588533; active = well fitted inhibition curve with a large enough effect in the signal ratio, with a control signal flat, not every such curve was filed as active; the % refers to the signal ratio;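 also: cells stimulated with 2 nM dexamethasone as agonist; % is scaled to controls: 0 for no effect and ±100 for the full control effect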). The gist of the method:
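Antagonist-mode qHTS: compound titrations added to GRE-bla HeLa cells, then dexamethasone 2 nM final; 18 h, 37 C. CCF4 FRET fluorescence normalized to dexamethasone and DMSO; IC50 from Hill fit.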

A short description of assay [12]: qHTS assay for small molecule antagonists of peroxisome proliferator-activated receptor delta signaling (AID 588535; active = well fitted inhibition curve with a large enough effect in the signal ratio, with a control signal flat, not every such curve was filed as active; the % refers to the signal ratio;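 as to max response: cells co-treated with a PPAR-delta agonist as stimulator during compound exposure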). The note with it: HEK293T PPARd-UAS-bla, beta-lactamase FRET ratio, 18 h; 460 nm channel. The gist of the method: (§1)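 Inhibition of PPAR-delta response element-driven beta-lactamase expression is measured in HEK293T cells exposed to a compound titration series for 18 hrs at 37 C. Half-maximal inhibition comes from Hill equation fitting.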

The target in assay [13] is Peroxisome proliferator-activated receptor delta (Homo sapiens) (UniProt Q03181). The assay is described as above. The gist of the method: as §1
Assay [14] addresses Peroxisome proliferator-activated receptor gamma (Homo sapiens) (UniProt P37231). Nature of the assay: qHTS assay for small molecule agonists of peroxisome proliferator-activated receptor gamma signaling (AID 588536; active = well fitted curve in the direction sought with a large enough effect in the signal ratio, with a control signal flat, not every such curve was filed as active; the % refers to the signal ratio;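 also: 0% = DMSO basal wells and 100% = rosiglitazone at 2 µM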). The gist of the method:
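Beta-lactamase reporter read-out: CCF4 fluorescence (ex 405, em 460/530 nm) after 2 h at RT. HEK293 GeneBLAzer cells were treated for 16 h at 37 C. Hill fits gave EC50 and efficacy versus 2 uM rosiglitazone (100%) and DMSO (0%).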

Assay [15] concerns the target Vitamin D3 receptor (Homo sapiens) (UniProt P11473). Nature of the assay: qHTS assay for small molecule antagonists of vitamin D receptor signaling (AID 588541; calls by dose curve). The gist of the method:
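VDR-UAS-bla HEK293T cells (2000/well, 2% charcoal-stripped FBS) were treated with titrated compounds plus 1-alpha,25-dihydroxyvitamin D3 (50 nM or 3 nM final) for 16 h at 37 C. CCF4 beta-lactamase fluorescence was read; Hill fits gave IC50.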

The target is the same in assay [16]. As to the kind of experiment: qHTS assay for small molecule agonists of vitamin D receptor signaling (AID 588543; calls by dose curve;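 also: 0% = DMSO basal and 100% = reference agonist control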). The gist of the method:
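β-lactamase reporter, VDR-UAS-bla HEK293T, agonist mode. Cells plated 5 h at 37 °C, compound titration 16 h at 37 °C, CCF4 dye 2 h RT, ratio 460/530 nm. Hill fit → EC50, efficacy vs 50 nM 1α,25-(OH)2D3.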

The nature of assay [17]: Cell Viability - LYMP2-024 (AID 988).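 Also: plate controls were DMSO only for no effect and 92 µM tetraoctylammonium bromide for full effect; nearly all actives have a fitted effect of over 60% in size.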 The gist of the method:
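qHTS cytotoxicity, human lymphoblastoid line, complete medium; 24 h cpd treatment, 37 C; CellTiter-Glo ATP luminescence readout; tetraoctylammonium bromide positive control; AC50 via Hill fit.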

Assay [18] has as its target Androgen receptor (Homo sapiens) (UniProt P10275). As to the kind of experiment: qHTS assay for small molecule agonists of androgen receptor signaling (AID 588515; active = well fitted curve in the direction sought with a large enough effect in the signal ratio, with a control signal flat; the % refers to the signal ratio; also: % is scaled to controls: 0 for no effect and ±100 for the full control effect). To be noted: AR-UAS-bla HEK293, beta-lactamase ratio, agonist 16 h; stronger effect = higher value. The gist of the method: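 Stimulation of an AR-responsive β-lactamase reporter in GripTite HEK293 cells was measured after 16 h compound exposure at 37 °C, via CCF4 fluorescence after 2 h RT. EC50 from Hill fits, normalized to R1881 at 30 nM.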

Assay [19] has the same target. Nature of the assay: qHTS assay for small molecule antagonists of androgen receptor signaling (AID 588516; active = well fitted curve in the direction sought with a large enough effect in the signal ratio, with a control signal flat, not every such curve was filed as active; the % refers to the signal ratio; also: % is scaled to controls: 0 for no effect and ±100 for the full control effect). The gist of the method:
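HEK293 AR-UAS-bla cells, 10% dialyzed FBS medium; cpd titration + R1881 10 nM final, 16 h 37 C; CCF4 2 h RT; FRET ratio; IC50/efficacy via Hill fit.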

Assay [20] concerns the target Peroxisome proliferator-activated receptor gamma (Homo sapiens) (UniProt P37231). Nature of the assay: qHTS assay for small molecule antagonists of peroxisome proliferator-activated receptor gamma signaling (AID 588537; active = well fitted inhibition curve with a large enough effect in the signal ratio, with a control signal flat, not every such curve was filed as active; the % refers to the signal ratio;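 also: reporter cells co-stimulated with 50 nM rosiglitazone agonist during compound treatment; % of control where 0% means no effect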). The gist of the method:
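Compounds are tested as concentration series for inhibition of rosiglitazone-driven (50 nM) reporter expression in GeneBLAzer PPAR-gamma-UAS-bla HEK293 cells. After 16 h at 37 C, CCF4 substrate is added for 2 h at room temperature and blue/green fluorescence is measured.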

Inconclusive results are not listed. The source made the active and inactive calls. Unless noted, calls follow the shape of the dose curve; as a rule, active = well fitted cell-killing curve with a large enough effect; inconclusive = small, poorly fitted or top-dose-only effect; inactive = flat fitted curve, though single readings scatter.

Sequence of Vitamin D3 receptor (Homo sapiens) (P11473 whole entry, looked up): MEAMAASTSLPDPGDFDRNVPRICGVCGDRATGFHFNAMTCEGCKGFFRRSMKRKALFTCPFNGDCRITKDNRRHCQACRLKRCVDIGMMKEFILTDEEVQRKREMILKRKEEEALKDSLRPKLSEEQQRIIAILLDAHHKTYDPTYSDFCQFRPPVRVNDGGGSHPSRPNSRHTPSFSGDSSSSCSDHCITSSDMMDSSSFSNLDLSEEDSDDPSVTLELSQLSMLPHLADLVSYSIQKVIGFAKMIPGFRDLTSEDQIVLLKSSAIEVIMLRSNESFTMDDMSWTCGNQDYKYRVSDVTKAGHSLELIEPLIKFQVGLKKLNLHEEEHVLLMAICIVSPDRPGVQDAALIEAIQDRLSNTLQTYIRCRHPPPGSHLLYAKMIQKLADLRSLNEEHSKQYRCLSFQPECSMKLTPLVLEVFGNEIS
Sequence of Peroxisome proliferator-activated receptor gamma (Homo sapiens) (P37231 whole entry, looked up): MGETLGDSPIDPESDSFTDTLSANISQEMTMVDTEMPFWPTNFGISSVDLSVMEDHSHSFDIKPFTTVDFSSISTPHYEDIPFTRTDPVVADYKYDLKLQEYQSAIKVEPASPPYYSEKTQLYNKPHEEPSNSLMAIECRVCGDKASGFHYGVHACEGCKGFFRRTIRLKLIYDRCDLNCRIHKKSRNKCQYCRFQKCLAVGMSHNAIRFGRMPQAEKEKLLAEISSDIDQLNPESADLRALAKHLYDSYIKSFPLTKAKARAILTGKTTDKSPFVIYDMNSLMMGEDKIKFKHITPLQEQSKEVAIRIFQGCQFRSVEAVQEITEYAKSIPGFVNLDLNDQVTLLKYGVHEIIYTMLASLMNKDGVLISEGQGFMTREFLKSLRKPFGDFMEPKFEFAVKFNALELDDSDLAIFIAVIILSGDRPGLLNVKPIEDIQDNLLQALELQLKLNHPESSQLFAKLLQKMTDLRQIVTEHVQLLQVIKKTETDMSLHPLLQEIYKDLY
Sequence of Peroxisome proliferator-activated receptor delta (Homo sapiens) (Q03181 whole entry, looked up): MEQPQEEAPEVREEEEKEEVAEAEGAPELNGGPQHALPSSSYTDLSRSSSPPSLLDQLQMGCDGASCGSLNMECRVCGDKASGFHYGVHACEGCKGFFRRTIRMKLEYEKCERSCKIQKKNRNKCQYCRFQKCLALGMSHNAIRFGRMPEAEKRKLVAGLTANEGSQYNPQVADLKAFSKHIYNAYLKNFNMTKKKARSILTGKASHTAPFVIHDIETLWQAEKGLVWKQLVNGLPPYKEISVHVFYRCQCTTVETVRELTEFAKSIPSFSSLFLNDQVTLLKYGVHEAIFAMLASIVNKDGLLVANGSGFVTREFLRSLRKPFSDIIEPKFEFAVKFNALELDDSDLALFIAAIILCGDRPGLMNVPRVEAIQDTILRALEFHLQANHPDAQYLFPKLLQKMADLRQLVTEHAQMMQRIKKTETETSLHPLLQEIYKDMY
Sequence of Bile acid receptor (Homo sapiens) (Q96RI1 whole entry, looked up): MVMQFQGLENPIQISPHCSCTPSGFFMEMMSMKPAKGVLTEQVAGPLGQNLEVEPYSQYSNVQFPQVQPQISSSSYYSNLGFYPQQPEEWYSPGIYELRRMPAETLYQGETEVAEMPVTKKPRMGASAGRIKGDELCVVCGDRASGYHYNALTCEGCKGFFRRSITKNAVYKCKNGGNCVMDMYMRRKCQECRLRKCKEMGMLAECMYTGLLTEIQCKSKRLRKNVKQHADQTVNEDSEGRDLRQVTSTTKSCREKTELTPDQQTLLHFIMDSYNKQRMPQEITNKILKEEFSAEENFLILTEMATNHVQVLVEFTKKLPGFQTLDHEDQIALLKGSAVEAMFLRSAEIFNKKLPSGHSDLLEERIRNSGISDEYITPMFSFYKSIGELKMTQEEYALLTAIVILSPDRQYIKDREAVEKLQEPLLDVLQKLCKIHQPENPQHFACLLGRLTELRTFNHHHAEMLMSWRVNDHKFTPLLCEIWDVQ
Sequence of Androgen receptor (Homo sapiens) (P10275 whole entry, looked up): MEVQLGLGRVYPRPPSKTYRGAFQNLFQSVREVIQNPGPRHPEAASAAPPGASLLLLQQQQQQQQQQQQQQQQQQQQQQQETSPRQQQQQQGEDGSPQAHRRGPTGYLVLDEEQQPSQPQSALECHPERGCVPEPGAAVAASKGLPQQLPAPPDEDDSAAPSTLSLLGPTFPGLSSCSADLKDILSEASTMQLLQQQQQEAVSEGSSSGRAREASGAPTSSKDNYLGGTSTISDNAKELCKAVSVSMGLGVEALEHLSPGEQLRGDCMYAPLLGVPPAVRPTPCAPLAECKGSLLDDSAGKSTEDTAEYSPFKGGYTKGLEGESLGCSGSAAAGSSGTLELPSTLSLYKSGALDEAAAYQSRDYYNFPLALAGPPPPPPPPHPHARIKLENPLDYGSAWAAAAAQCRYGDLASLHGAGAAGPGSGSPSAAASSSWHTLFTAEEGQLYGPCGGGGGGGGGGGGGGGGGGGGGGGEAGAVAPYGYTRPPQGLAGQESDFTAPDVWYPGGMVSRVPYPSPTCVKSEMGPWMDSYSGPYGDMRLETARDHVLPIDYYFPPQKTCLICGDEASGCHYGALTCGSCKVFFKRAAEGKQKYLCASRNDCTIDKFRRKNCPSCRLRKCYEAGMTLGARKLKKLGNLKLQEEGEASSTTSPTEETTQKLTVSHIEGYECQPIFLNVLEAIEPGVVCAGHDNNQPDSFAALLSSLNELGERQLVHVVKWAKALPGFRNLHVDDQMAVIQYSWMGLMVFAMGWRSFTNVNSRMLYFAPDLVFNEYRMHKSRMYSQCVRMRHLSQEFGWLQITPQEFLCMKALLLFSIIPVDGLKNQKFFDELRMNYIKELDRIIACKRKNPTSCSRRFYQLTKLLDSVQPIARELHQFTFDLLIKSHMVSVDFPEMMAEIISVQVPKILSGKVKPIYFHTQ
Sequence of Estrogen receptor (Homo sapiens) (P03372 whole entry, looked up): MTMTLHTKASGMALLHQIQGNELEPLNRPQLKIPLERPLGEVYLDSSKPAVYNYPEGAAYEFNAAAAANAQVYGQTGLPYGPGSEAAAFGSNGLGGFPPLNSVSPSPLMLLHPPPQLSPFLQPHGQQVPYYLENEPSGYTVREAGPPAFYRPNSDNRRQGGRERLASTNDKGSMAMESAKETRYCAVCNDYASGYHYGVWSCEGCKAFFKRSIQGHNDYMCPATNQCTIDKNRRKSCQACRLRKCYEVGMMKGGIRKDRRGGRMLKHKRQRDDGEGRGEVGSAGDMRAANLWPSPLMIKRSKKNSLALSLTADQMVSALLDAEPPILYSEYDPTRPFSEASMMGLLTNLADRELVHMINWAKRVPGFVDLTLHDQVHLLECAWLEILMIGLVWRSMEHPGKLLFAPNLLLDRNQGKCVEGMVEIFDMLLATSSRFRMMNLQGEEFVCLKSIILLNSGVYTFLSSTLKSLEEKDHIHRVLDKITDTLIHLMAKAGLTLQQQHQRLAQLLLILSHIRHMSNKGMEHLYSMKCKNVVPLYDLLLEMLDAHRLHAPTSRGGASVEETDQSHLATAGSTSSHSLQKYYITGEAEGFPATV
Sequence of Glucocorticoid receptor (Homo sapiens) (P04150 whole entry, looked up): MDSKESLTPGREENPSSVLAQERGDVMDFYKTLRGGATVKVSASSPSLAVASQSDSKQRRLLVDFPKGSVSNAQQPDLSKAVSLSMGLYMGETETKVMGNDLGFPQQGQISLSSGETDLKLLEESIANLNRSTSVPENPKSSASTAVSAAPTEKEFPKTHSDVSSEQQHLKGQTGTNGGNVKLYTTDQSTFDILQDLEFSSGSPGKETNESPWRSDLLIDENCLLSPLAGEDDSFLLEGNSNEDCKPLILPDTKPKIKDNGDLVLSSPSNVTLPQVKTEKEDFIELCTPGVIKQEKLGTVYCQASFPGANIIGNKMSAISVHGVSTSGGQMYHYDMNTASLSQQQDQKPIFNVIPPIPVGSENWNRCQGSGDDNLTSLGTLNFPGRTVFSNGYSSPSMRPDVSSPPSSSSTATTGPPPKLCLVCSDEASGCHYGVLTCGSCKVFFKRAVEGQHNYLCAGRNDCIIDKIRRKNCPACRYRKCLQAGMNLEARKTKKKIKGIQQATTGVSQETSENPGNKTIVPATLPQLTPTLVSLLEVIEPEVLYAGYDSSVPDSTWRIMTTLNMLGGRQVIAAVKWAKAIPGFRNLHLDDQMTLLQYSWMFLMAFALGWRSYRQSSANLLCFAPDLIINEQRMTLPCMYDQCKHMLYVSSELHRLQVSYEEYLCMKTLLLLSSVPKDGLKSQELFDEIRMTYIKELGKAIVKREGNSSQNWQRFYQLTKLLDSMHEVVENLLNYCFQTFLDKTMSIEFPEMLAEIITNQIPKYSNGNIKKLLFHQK

Regarding `CCCCC(C=O)CC` (stereo unspecified), the Potency entry in assay [1], in [2], in assay [4], in assay [5], in assay [8] and in assay [13] was “inactive” throughout. Further, the compound was classed as inactive in assay [3], in assay [6], in [7], in [9], in [11] and in assay [14]. Further, the outcome in [15] and in assay [16] was inactive. Moreover, the activation in assay [10] was -0.985% (inactive). The max response in assay [12] was -2.18%.
Regarding `Cc1ccc2cccnc2c1`, the Potency entry in assay [1], in assay [2], in assay [17], in assay [4], in assay [5] and in assay [8] was “inactive” in each case. Moreover, the call in assay [3], in [6], in assay [7], in [19], in assay [9] and in assay [11] was inactive. For the same compound, the result in assay [15] and in assay [16] was inactive. Besides, the activation in assay [18] was 14.8% (inactive); in [10], -3.65% (inactive).
On to `CCCCCCCCCCCCOCC1CO1` (stereo unspecified), for which the Potency result in [1], in [2], in assay [17], in [4], in assay [5] and in assay [8] was “inactive” throughout. Further, the Potency entry in [13] is “inactive”. Further, the compound was classed as inactive in [3], in assay [6], in [7], in [9], in assay [11] and in assay [14]. Also, the compound was called inactive in [16]. Further, the activation in [10] was 7.49% (inactive). In addition, the max response in assay [12] amounted to 36.4%.
As to `CCCC(Cl)CCCC(Cl)CCC(Cl)CCC(Cl)CCC(Cl)CCCC(Cl)CCC` (stereo unspecified), the Potency result in assay [1], in assay [2], in [17], in [4], in assay [5] and in assay [8] was “inactive” throughout. Moreover, the outcome in assay [3], in assay [6], in assay [7], in [19], in assay [11] and in [14] was inactive. The call in assay [15] and in assay [16] was inactive. The activation in [18] was -5.75% (inactive); in assay [10], 3.07% (inactive). Besides, the max response in assay [12] is -30.6%.
In the case of `O=[N+]([O-])c1ccc(CCO)cc1`, the Potency result in assay [4], in assay [5], in assay [8] and in [13] was “inactive” in each case. Moreover, the result in assay [6], in assay [7], in [9], in assay [11], in assay [14] and in assay [20] was inactive. Also, the outcome in [15] and in assay [16] was inactive. Further, in [10], the activation was -5.66% (inactive). The max response in [12] turned out to be 19.9%.
With `O=C(O)CCSSCCC(=O)O`, the Potency result in [1], in [2], in assay [17], in [5], in assay [8] and in assay [13] was “inactive” throughout. Further, the result in assay [3], in [6], in assay [7], in assay [19], in assay [9] and in assay [14] was inactive. For the same compound, the compound was called inactive in assay [15] and in assay [16]. Further, the activation in [18] is -2.34% (inactive); in assay [10], -5.98% (inactive). Further, the max response in assay [12] was 29.9%.
On to `c1ccsc1`, for which the Potency result in assay [1], in [2], in [17], in [4], in assay [5] and in [8] was “inactive” each time. Also, the Potency result in [13] is “inactive”. Further, the result in assay [3], in [6], in [7], in assay [19], in assay [11] and in [14] was inactive. The outcome in assay [20] and in assay [15] was inactive. In addition, the activation in assay [18] was -6.67% (inactive). Also, the max response in assay [12] is -2.14%.
Take `Nc1cc(S(=O)(=O)O)ccc1O`: the Potency entry in assay [1], in [17], in assay [4], in [5], in assay [8] and in [13] was “inactive” in each case. Also, the compound was called inactive in assay [3], in assay [6], in [7], in assay [19], in [11] and in assay [14]. In addition, the outcome in [15] and in [16] was inactive. In addition, the figures for the activation in [18] and in assay [10] were 14.7% (inactive) and -0.152% (inactive), respectively. In addition, the max response in assay [12] was determined as 15.9%.
For `CC=O`, the Potency entry in assay [1], in [17], in assay [4], in assay [5], in assay [8] and in assay [13] was “inactive” in each case. Also, the result in [3], in assay [6], in assay [7], in assay [9], in assay [11] and in assay [14] was inactive. Also, the compound was classed as inactive in assay [15] and in assay [16]. Besides, the activation in assay [10] is -2.95% (inactive). Further, the max response in assay [12] is 23.9%.
